SARS PLpro yeast: qHTS of Yeast-based Assay for SARS-CoV PLP. AID 485353, 2010. Potency, µM (titrated, usually from 32.9 µM), inactives show at the highest dose activity, positive = growth rescue, usual class: activators. S. cerevisiae expressing SARS-CoV PLpro, growth rescue. hit rate 0.19% among 330,000; calls by dose curve; further: 0% is about no effect; nearly all actives have a fitted effect of over 55% in size
AMA1 RON2 block: qHTS for Inhibitors of AMA1-RON; Towards Development of Antimalarial Drug Lead: Primary Screen | Plasmodium falciparum AMA1 (3D7) - RON2 peptide interaction | AID 720542, 2013 | AlphaScreen AMA1-biotinylated RON2 peptide binding | hit rate 0.2% among 360,000 | Potency, µM (highest dose often 58.2 µM), for the others: top-dose activity change, negative = inhibition, usual class: inhibitors;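 further: 0% = vehicle wells and -100% = peptide control; nearly all actives have a fitted effect of over 45% in size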
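AMA1 (3D7) with his tag at 25 nM final met compounds first, then biotinylated RON2 peptide at 25 nM; detection used donor plus acceptor beads, 10 µg/mL apiece, read by AlphaScreen after 30 min at room temperature.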
Pf growth 48h: Primary qHTS for delayed death inhibitors of the malarial parasite plastid, 48 hour incubation. AID 504832, 2011. P. falciparum luciferase growth in erythrocytes, 48 h. hit rate 5.9% among 310,000. Potency, µM (doses to about 28.7 µM), without a hit: at the highest dose activity change, negative = inhibition, hits mostly inhibitors; further: on the % scale 0 is the no-effect control and ±100 the full control effect
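Compounds are pin-transferred into medium, infected erythrocytes (2% hematocrit, 0.1% parasitemia final) are added, and plates sit one parasite generation at 37 C in 5% CO2. Detection reagent is then added and luminescence measured.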
Pf growth 96h: Primary qHTS for delayed death inhibitors of the malarial parasite plastid, 96 hour incubation; Potency, µM (highest dose often 28.7 µM), for inactives: top-dose activity change, negative = inhibition, hits mostly inhibitors; hit rate 6.9% among 320,000; P. falciparum luciferase reporter growth, 96 h; further: on the % scale 0 is the no-effect control and ±100 the full control effect
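Two-generation exposure (96 h) targets delayed-death phenotype. Reporter parasites carrying integrated firefly luciferase, in red cells at 2% hematocrit and 0.05% parasitemia final, kept at 37 C, 5% CO2; luminescence loss indicates inhibition.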
* marks the source's active call; other numbers are inactive results; [ ] = remark or other dose. Only some compounds are listed: those with a hit (about 9.4% of all), similar ones and a draw of the others. Unless noted, the call rests on the fitted dose curve; in most records, active means well fitted curve in the direction sought with a large enough effect; inconclusive means small, poorly fitted or top-dose-only effect, or another doubt; inactive means no such curve, though single readings can be large; an effect the other way counts as inactive or inconclusive. Potency means the concentration at half of the fitted maximal effect.

Screening COCCn1c(SCC(=O)Nc2cccc(OC)c2)nnc1-c1ccccc1 returned SARS PLpro yeast 1%, AMA1 RON2 block 8%, Pf growth 48h -2% and Pf growth 96h 2.3µM*.
COC(=O)c1ccc(NC(=O)C23CC4CC(C2)CC(n2cncn2)(C4)C3)cc1 was read as SARS PLpro yeast 11%, AMA1 RON2 block -3%, Pf growth 48h -12% and Pf growth 96h -22%.
`Cc1ccc(O)c(C2=NNC(O)(C(F)(F)F)C2)c1` (configuration not stated) gave SARS PLpro yeast -13%, AMA1 RON2 block 58% and Pf growth 48h 13µM*.
CC1CCN(C(=S)SCc2nc(N)nc(Nc3ccccc3)n2)CC1 was read as SARS PLpro yeast 0%, AMA1 RON2 block -8%, Pf growth 48h -24% and Pf growth 96h -26%.
`CCCn1c(SCC(=O)N2c3ccccc3CC2C)nnc1-c1ccco1` (configuration not stated) gave SARS PLpro yeast 16%, AMA1 RON2 block 19%, Pf growth 48h 12µM* and Pf growth 96h inconclusive.
Screening C=CCNS(=O)(=O)c1ccc(OCC(=O)OCC)cc1 returned SARS PLpro yeast -7%, AMA1 RON2 block 0%, Pf growth 48h 2% and Pf growth 96h 2.3µM*.
`O=C1c2ccccc2S(=O)(=O)N1CC(O)COc1ccc(Cl)cc1` (configuration not stated) gave SARS PLpro yeast inconclusive, AMA1 RON2 block 1%, Pf growth 48h 10% and Pf growth 96h 6.6µM*.
Oc1ccc(CNCc2ccc3c(c2)OCO3)c2cccnc12 was read as SARS PLpro yeast 4%, Pf growth 48h 8.3µM* and Pf growth 96h inconclusive.
For Cc1ccc(OCC(=O)N2N=C(c3cccnc3)CC2(O)C(F)(F)F)cc1C (configuration not stated) the results were SARS PLpro yeast 7%, AMA1 RON2 block 22%, Pf growth 48h inconclusive and Pf growth 96h 9.3µM*.
Screening O=C(Nc1ccc(Oc2cccnc2)nc1)c1ccc(C(F)(F)F)cc1 returned SARS PLpro yeast -3%, AMA1 RON2 block -4%, Pf growth 48h inconclusive and Pf growth 96h inconclusive.
`COc1ccc(-c2nnc(N3CCOCC3)c3ccccc23)cc1` gave SARS PLpro yeast 7%, AMA1 RON2 block -3%, Pf growth 48h -9% and Pf growth 96h 13µM*.
For CN(C)CCNC(=O)c1c(CSc2ccccc2)noc1C(=O)NCc1ccccc1 the results were SARS PLpro yeast 0%, AMA1 RON2 block -8%, Pf growth 48h inconclusive and Pf growth 96h 9.3µM*.
For Cc1cc(C(=O)Nc2nc(-c3ccccn3)cs2)ccc1[N+](=O)[O-] the results were SARS PLpro yeast -20%, AMA1 RON2 block 3%, Pf growth 48h 9.3µM* and Pf growth 96h inconclusive.
Screening COc1ccc(C2=C(C=Nc3c(C)n(C)n(-c4ccccc4)c3=O)C(c3ccccc3C)c3ccccc3O2)cc1OC (configuration not stated) returned SARS PLpro yeast 2%, AMA1 RON2 block -27% and Pf growth 48h 0.33µM*.
`Cc1cc(Nc2nc3ccccc3[nH]c2=O)n(-c2ccccc2)n1` gave SARS PLpro yeast 1%, AMA1 RON2 block -10%, Pf growth 48h inconclusive and Pf growth 96h 1%[5.75 µM].
For CC(=O)N=c1c(C#N)cc2c(=O)n3cccc(C)c3nc2n1Cc1ccco1 the results were SARS PLpro yeast 1%, AMA1 RON2 block -9%, Pf growth 48h 0% and Pf growth 96h inconclusive.
`OCCN(Cc1ccccc1)CC1CC=CCC1` (configuration not stated) gave SARS PLpro yeast 3%, AMA1 RON2 block -5%, Pf growth 48h -7% and Pf growth 96h 8%.
Screening O=C(Nc1ccc(F)cc1)c1ccc2c(=O)n3c(nc2c1)CCCCC3 returned SARS PLpro yeast -7%, AMA1 RON2 block -4%, Pf growth 48h 87% and Pf growth 96h 4.7µM*.
`CC(=O)Nc1ccc(SC[C@H](CC(C)C)N2CCN(CCc3ccccc3)CCC2=O)cc1` gave SARS PLpro yeast 2%, AMA1 RON2 block 3%, Pf growth 48h 9.3µM* and Pf growth 96h 7.4µM*.
`CC(=O)Nc1ccc(NC(=O)CSc2nc(=O)n3cccc(C)c3n2)cc1` gave AMA1 RON2 block 4%, Pf growth 48h 2% and Pf growth 96h 14%.
COc1cccc(N=Nc2ccc3cccnc3c2O)c1 was read as SARS PLpro yeast -9%, AMA1 RON2 block -68% and Pf growth 96h inconclusive.
COc1cc(C(=O)N2CCC(NC(=O)C(Cc3ccccc3)NC(C)=O)CC2)cc(OC)c1OC (configuration not stated) was read as SARS PLpro yeast -1%, AMA1 RON2 block 11%, Pf growth 48h inconclusive and Pf growth 96h 12µM*.
CN(C)c1ccc(NC2=C([N+](=O)[O-])CS(=O)(=O)C2)cc1 was read as SARS PLpro yeast 4%, AMA1 RON2 block 0% and Pf growth 48h -4%.
CSc1ccc(S(=O)(=O)NCC(=O)OC(C)C(=O)NCc2ccccc2)cc1[N+](=O)[O-] (configuration not stated) was read as SARS PLpro yeast -1%, AMA1 RON2 block inconclusive, Pf growth 48h 2% and Pf growth 96h 8%.
`COc1ccc(-c2cccc(C3CC=CC4C3C(=O)N(Cc3ccccc3)C4c3ccc4ccccc4c3)c2)cc1` (configuration not stated) gave SARS PLpro yeast 0%, AMA1 RON2 block 8%, Pf growth 48h 9.3µM* and Pf growth 96h 15µM*.
CCc1ccc(N2Cc3ccccc3C2)cc1 was read as SARS PLpro yeast -3%, AMA1 RON2 block 0%, Pf growth 48h -88% and Pf growth 96h inconclusive.
`COc1cc(C(=O)OCC(=O)NCC2CCCO2)cc(OC)c1OC` (configuration not stated) gave SARS PLpro yeast 9% and AMA1 RON2 block -3%.
COc1cc2c(cc1OC)C(C(=O)N1CCN(c3ccccn3)CC1)C(c1cccs1)N(C)C2=O (configuration not stated) was read as SARS PLpro yeast 4%, AMA1 RON2 block -2%, Pf growth 48h inconclusive and Pf growth 96h 22%.
Screening COCCN1C(=NCCCOC(C)C)N[C@@H](c2ccccc2)C(C(=O)OC)=C1C returned SARS PLpro yeast 15%, AMA1 RON2 block 24%, Pf growth 48h inconclusive and Pf growth 96h 18%.
Screening COc1ccccc1CNC(=O)COc1ccc(S(=O)(=O)N2CCOCC2)cc1 returned SARS PLpro yeast -1%, AMA1 RON2 block 1%, Pf growth 48h inconclusive and Pf growth 96h inconclusive.
Cc1cccc(NC(=O)C2CCCN(S(=O)(=O)c3cccc4nsnc34)C2)c1 (configuration not stated) was read as SARS PLpro yeast 12%, AMA1 RON2 block 0% and Pf growth 96h 8.3µM*.
COc1ccc(OC)c(NC(=S)NN2CCN(C)CC2)c1 was read as SARS PLpro yeast 9%, AMA1 RON2 block 15%, Pf growth 48h 10% and Pf growth 96h 9%.
`Cc1ncc([N+](=O)[O-])n1CCOC(=O)c1ccccc1` gave SARS PLpro yeast 10%, AMA1 RON2 block 0%, Pf growth 48h 19% and Pf growth 96h 39%.

Screens as filed in PubChem BioAssay.
